We go through five compounds from PubChem BioAssay.

Assay [1] is described as follows: Her2 expression decrease, cell viability multiplex – SKBR3 breast tumor cells, AlphaScreen, ATP viability, primary screen (AID 461;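 active = Her2 level under about 52% in both replicate screens, with viability over 70% of control, limit read from the data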;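 as to Her2 level: lower value means less Her2 protein in the cells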;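 as to viability: percent of carrier control wells set as 100% viability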). The following applies: SKBR3 Her2 protein level, 18-24 h, measured here: SKBR3 viability, ATP luminescence, at 10 µM. A general note: Bead proximity is the source of the signal in Alpha formats.
Assay [2] concerns the target Receptor tyrosine-protein kinase erbB-2 (Homo sapiens) (UniProt P04626). The description is as above. The following applies: 18-24 h, at 10 µM, stronger effect = lower value.
Assay [3] is described as follows: reduced viability of SK-BR-3 breast cancer cells – cell-based, 24 h, human, pilot screen (AID 572;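 active = viability at or below 10% of carrier control in both of two separate runs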;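 also: compound exposure lasted between 18 and 24 h rather than exactly 24 h; 100% = carrier-treated control wells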). The conditions noted are these: SK-BR-3 viability, CellTiter-Glo luminescence, at 10 µM, stronger effect = lower value. In general terms: Cellular ATP, detected with luciferase, serves as a proxy for viable cell number.
Assay [4] can be described thus: HUVEC growth inhibition – cell-based, human, primary screen (AID 575;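 active = viability at or below 30% in both replicate assays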;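 also: 100% = median of untreated cell wells with 0.1% DMSO on each plate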). The following applies: HUVEC proliferation, CellTiter-Glo luminescence, 72 h; at 10 µM; stronger effect = lower value.
Assay [5] in a line: H69AR cell proliferation blockers – human, duplicate replicates, primary screen (AID 580;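 active = viability at or under a set limit in both replicates, limit being median viability minus 3 SD, cut at about 48% in these data, passing the limit was not always enough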;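 also: 100% = mean luminescence of untreated wells and 0% = no signal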). The following applies: H69AR lung tumor cells viability, ATP luminescence, 72 h; at 10 µM; stronger effect = lower value.
A short description of assay [6]: MRP1 drug-resistance reversers in H69AR cells – cell-based, doxorubicin co-treatment, pilot screen (AID 601;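 active = viability loss from added drug above about 55%, and viability with drug at most 40%, in both replicates, limit read from the data, passing the limit was not always enough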). The conditions noted are these: CellTiter-Glo, 72 h, at 10 µM; for differential viability (reversal): stronger effect = higher value.
Assay [7] is described as follows: yeast transport mutant growth inhibition pilot in 384-well plates, post-Golgi transport modulator project (AID 636; in the data active = inhibition above about 31%). The following applies: absorbance 615 nm, about 18 h, stronger effect = higher value.
Assay [8] in a line: growth suppression of yeast trafficking mutant, preliminary HTS, modulators of trafficking downstream of Golgi apparatus project, 1536-format plate, OD 615 nm (AID 637; in the data active = inhibition above about 30%). The conditions noted are these: yeast transport mutant growth, absorbance 615 nm, 18 h; stronger effect = higher value.
The nature of assay [9]: S. cerevisiae growth inhibition in permissive medium (OD615), pilot counter-assay for S. cerevisiae lifespan shortening project, permissive growth control (AID 705;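 active = growth inhibition above 25% in both replicates, a cutoff set 3 SD above the mean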). The conditions noted are these: OD615, 24 h, at 10 µM, stronger effect = higher value.
Assay [10] can be described thus: S. cerevisiae growth inhibition in restrictive medium, OD615, pilot screen, restrictive growth control, yeast lifespan reduction project (AID 706;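 active = growth inhibition above a set limit, 3 SD over mean compound inhibition, in both replicates, cut at about 43% in these data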;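 also: modified DeaD lifespan yeast strain shifted to restrictive glucose medium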). The conditions noted are these: OD615, 48 h, at 10 µM, stronger effect = higher value.
Assay [11] in a line: doxorubicin toxicity protection in MRP-1 cells – H69AR cells, CellTiter-Glo, duplicate, MRP-1 activator project, pilot screen (AID 807).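 Also: compound pretreatment 18-22 h then 72 h combined with doxorubicin; 0% = doxorubicin alone and 100% = vehicle without doxorubicin.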 The conditions noted are these: H69AR viability with doxorubicin, CellTiter-Glo luminescence; at 10 µM; stronger effect = higher value.
Assay [12] can be described thus: viability of HCT116 without oncogenic beta-catenin – human colon tumor cells, pilot screen (AID 823;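 active = cell viability at or below a set limit in both duplicate runs, the limit being the all-compound median minus 4 SD, cut at about 23% in these data, passing the limit was not always enough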;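 also: 0% = wells killed by 20 µM Hyamine and 100% = untreated DMSO cell wells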). The following applies: HCT116 beta-catenin knockout viability, CellTiter-Glo, 60 h; at 10 µM; stronger effect = lower value.
The nature of assay [13]: viability of PTEN-null HCT116 cells – cell-based, HCT116 clonal line, CellTiter-Glo, pilot screen (AID 824;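 active = viability at or below 27.92% in each of two runs, the all-compound median minus 4 SD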;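 also: 0% = 20 µM Hyamine control and 100% = vehicle cell control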). The conditions noted are these: HCT116 PTEN-deleted viability, 60 h, at 10 µM, stronger effect = lower value.
Assay [14] in a line: RAM pathway blockade in budding yeast – dse1pr::URA3 reporter, 5-FOA selection, pilot screen (AID 869;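 active = inhibition over a set limit, the all-compound mean plus 3 SD, in both replicate runs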;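 also: 0% = DMSO wells with no growth and 100% = 10 µM 1-NA-PP1 with full growth; RAM network block rescues cells from 5-FOA so hits raise OD615 growth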). The following applies: S. cerevisiae dse1pr::URA3 5-FOA growth, OD615, 2 d; at 10 µM; stronger effect = higher value; strain carries analog-sensitive mutant Cbk1 kinase.
Assay [15] in a line: RAM signaling pathway blockade in yeast – S. cerevisiae, Pdr1DBD-CYC8 efflux-inhibited sensitized strain, primary screen (AID 1298;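 active = RAM network inhibition above 8.4% in each of two replicates, 3 SD over the compound average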;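 also: 0% = DMSO untreated cells without growth and 100% = 10 µM 1-NA-PP1 full growth; higher means more yeast growth rescued from 5-FOA killing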). The conditions noted are these: S. cerevisiae cbk1-as DSE1-URA3 strain, 5-FOA growth OD615, 2 d; at 50 µM; stronger effect = higher value.
The mark [16] stands for this setting: H69AR cells + 2 uM doxorubicin, measured here: viability with 2 uM doxorubicin, stronger effect = lower value.
[17] abbreviates: H69AR cells, compound alone cytotoxicity.

Inconclusive results are not listed. Calls of active or inactive are those of the source.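 The calls were made as follows, unless noted: active = viability increase at or above a cutoff of the median across tested compounds plus 3 SD (cut at about 8.5% in these data, passing the limit was not always enough); inconclusive = some gains above the cutoff, reason not given; inactive = the rest.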

In general, viability refers to a read-out of living cells in per cent, often relative to untreated cells. As a reminder, the inhibition is the relative decrease from the control value, in per cent.

Chain of Receptor tyrosine-protein kinase erbB-2 (Homo sapiens) (P04626 whole entry, looked up): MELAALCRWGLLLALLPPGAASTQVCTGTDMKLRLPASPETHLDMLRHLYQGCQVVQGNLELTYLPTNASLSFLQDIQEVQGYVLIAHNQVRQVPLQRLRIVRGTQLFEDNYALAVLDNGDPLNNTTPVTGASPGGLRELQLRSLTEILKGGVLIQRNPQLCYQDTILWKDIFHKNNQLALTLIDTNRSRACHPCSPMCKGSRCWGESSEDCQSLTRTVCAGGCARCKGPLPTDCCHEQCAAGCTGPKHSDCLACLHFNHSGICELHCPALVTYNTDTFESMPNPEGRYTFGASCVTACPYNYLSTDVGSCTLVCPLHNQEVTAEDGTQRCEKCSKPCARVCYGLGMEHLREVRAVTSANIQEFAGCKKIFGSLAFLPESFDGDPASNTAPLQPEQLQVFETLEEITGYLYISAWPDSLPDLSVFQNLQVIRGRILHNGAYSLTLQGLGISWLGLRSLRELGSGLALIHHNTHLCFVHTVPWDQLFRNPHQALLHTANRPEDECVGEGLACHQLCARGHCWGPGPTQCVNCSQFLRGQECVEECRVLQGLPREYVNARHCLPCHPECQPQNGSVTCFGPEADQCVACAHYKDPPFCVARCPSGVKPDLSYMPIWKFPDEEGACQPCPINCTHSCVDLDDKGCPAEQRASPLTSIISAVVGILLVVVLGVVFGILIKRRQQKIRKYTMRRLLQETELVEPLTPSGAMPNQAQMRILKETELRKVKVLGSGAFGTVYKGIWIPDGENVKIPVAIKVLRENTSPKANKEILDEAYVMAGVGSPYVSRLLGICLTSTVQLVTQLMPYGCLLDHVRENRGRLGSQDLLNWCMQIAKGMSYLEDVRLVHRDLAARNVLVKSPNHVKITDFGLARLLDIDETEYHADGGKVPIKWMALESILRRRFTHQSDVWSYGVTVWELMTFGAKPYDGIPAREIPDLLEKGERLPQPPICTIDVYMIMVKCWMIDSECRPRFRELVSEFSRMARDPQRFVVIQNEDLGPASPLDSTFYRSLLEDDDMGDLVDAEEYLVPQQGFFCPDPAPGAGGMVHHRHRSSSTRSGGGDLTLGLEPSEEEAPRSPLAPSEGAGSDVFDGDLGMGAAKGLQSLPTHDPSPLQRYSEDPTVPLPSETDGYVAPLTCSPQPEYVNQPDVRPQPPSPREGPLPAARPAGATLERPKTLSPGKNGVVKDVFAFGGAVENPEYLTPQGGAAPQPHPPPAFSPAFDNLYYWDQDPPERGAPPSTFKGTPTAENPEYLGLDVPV

As for `COc1cccc(NC(=O)c2nc3nc(C)cc(C(F)F)n3n2)c1`, the viability in assay [1] is 100%; in assay [3] it was 100% (inactive); in assay [4], 93.9% (inactive); in assay [5] it was 84% (inactive); in assay [6] (setting [16]), 86.8%; in [6] (setting [17]) it was 84%. Further, the viability is 107% (inactive) in assay [12] and 101% (inactive) in assay [13]. Also, the Her2 level in assay [2] was 106% (inactive). Moreover, in assay [6] (H69AR cells + 2 uM doxorubicin), the differential viability (reversal) was -2.74% (inactive). Also, the figures for the inhibition in assay [7], in [8] and in assay [14] were 1.47% (inactive), 4.5% (inactive) and 0.62% (inactive), respectively. Moreover, the growth inhibition in assay [9] is -11.3% (inactive); in [10] it was -11.1% (inactive). Further, the viability increase in assay [11] was 1.69% (inactive). Besides, the RAM network inhibition in assay [15] is -0.33% (inactive).

Turning to `CC1C(=O)C(C)C(c2cccs2)NC1c1cccs1` (stereo not given), the viability in assay [1] was 83%; in assay [3], 83% (inactive); in assay [4], 101% (inactive); in [5], 104% (inactive); in assay [6] (setting [16]), 100%; in assay [6] (setting [17]), 104%. Further, the values for the viability in [12] and in [13] were 87.3% (inactive) and 91% (inactive), respectively. The Her2 level in assay [2] is 100% (inactive). Further, in assay [6] (H69AR cells + 2 uM doxorubicin), the differential viability (reversal) was 3.58% (inactive). Besides, the values for the inhibition in assay [7], in assay [8] and in assay [14] were 1.73% (inactive), 2.42% (inactive) and 0.78% (inactive), respectively. In addition, the growth inhibition is -1.82% (inactive) in assay [9] and -0.61% (inactive) in assay [10]. In assay [11], the viability increase is 0.03% (inactive). Further, in assay [15], the RAM network inhibition is 1.45% (inactive).

On to `O=C(c1ccc2nc(N3CCOCC3)sc2c1)N1CCCC1`, for which the viability in assay [1] is 94%; in [3], 94% (inactive); in assay [4], 93.6% (inactive); in assay [5] it was 108% (inactive); in assay [6] (setting [16]), 89.4%; in [6] (setting [17]) it was 108%. For the same compound, the viability in [12] is 99.1% (inactive); in assay [13], 95.4% (inactive). Moreover, the Her2 level in assay [2] was 96% (inactive). Besides, in assay [6] (H69AR cells + 2 uM doxorubicin), the differential viability (reversal) is 18.8% (inactive). Also, the figures for the inhibition in [7], in [8] and in [14] were -1.41% (inactive), 9.17% (inactive) and -0.14% (inactive), respectively. Also, the values for the growth inhibition in assay [9] and in assay [10] were -2.18% (inactive) and -7.76% (inactive), respectively. For the same compound, in [11], the viability increase is -2.73% (inactive). In addition, the RAM network inhibition in [15] is 1.02% (inactive).

As to `CC(C)c1nnc(NC(=O)c2ccc(N3C(=O)CCC3=O)cc2)s1`, the viability is 91.5% in assay [1]; 91.5% (inactive) in assay [3]; 100% (inactive) in assay [4]; 92.5% (inactive) in assay [5]; 94.3% in assay [6] (setting [16]); 92.5% in assay [6] (setting [17]). In addition, the values for the viability in assay [12] and in [13] were 101% (inactive) and 95.3% (inactive), respectively. In assay [2], the Her2 level was 89.5% (inactive). Besides, the differential viability (reversal) in [6] (H69AR cells + 2 uM doxorubicin) is -1.78% (inactive). In addition, the inhibition in assay [7] is -3.33% (inactive); in assay [8] it was -0.67% (inactive); in assay [14], 1.46% (inactive). The values for the growth inhibition in assay [9] and in assay [10] were -2.77% (inactive) and -18.5% (inactive), respectively. Further, the viability increase in assay [11] is -4.79% (inactive). Also, the RAM network inhibition in [15] was 3.77% (inactive).

`CCOc1ccc(N2C(=O)CC(N3CC(C)OC(C)C3)C2=O)cc1` (stereo not given): the viability is 97% in [1]; 97% (inactive) in assay [3]; 100% (inactive) in assay [4]; 89.2% (inactive) in [5]; 91.4% in assay [6] (setting [16]); 89.2% in assay [6] (setting [17]). Besides, the viability is 105% (inactive) in assay [12] and 98.8% (inactive) in [13]. Moreover, in assay [2], the Her2 level is 93% (inactive). Further, the differential viability (reversal) in assay [6] (H69AR cells + 2 uM doxorubicin) was -2.21% (inactive). In addition, the inhibition in assay [7] is -3.72% (inactive); in assay [8], 1.33% (inactive); in assay [14], 1.47% (inactive). Moreover, the growth inhibition in assay [9] is -17.2% (inactive); in assay [10], -10.4% (inactive). The viability increase in assay [11] was -1.01% (inactive). Further, the RAM network inhibition in assay [15] was 2.33% (inactive).
